CYP2C19 inh – blocks human cytochrome P450 2C19. inhibition, % at 5 µM. P33261. CYP2C19 Supersomes, luciferin-H EGE luminescence, 30 min. 21% of 96,000 active;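 active = CYP2C19 inhibition above a set limit at 5 µM in the primary screen, cut at about 50% in these data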;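 note: plate controls were negative control wells for no effect and 2.5 mM tranylcypromine positive control for full effect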
Target sequence (P33261 whole entry, looked up): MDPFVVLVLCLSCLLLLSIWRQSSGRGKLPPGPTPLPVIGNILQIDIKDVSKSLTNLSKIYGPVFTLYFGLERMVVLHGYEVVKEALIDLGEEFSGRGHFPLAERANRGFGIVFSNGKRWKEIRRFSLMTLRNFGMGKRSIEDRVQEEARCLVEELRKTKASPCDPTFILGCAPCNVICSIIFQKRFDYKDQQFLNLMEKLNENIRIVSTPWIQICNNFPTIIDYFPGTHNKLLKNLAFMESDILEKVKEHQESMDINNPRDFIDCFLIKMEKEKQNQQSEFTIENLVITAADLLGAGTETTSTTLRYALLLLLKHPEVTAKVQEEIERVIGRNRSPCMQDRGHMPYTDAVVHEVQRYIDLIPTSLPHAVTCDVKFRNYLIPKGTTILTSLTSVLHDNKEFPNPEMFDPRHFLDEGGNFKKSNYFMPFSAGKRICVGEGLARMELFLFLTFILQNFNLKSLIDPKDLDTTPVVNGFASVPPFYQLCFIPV
Measles CPE – protection of cells from measles virus. Measles virus-infected cells, CPE protection, absorbance. protection (pct of control), % at 4 µM. 1.5% of 140,000 active. AID 841; in the data active = protection mostly above about 24%, no sharp cut-off; inactive = mostly below about 26%
CYP2C19 act – increases human CYP2C19 enzyme activity; P33261; recombinant CYP2C19, luciferin-H EGE luminescence; hits give high values; 0 = fully inhibited enzyme, 1 = untreated enzyme; 96,000 tested, under 10 active; activation factor at 5 µM;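 active = activation factor of at least 2 at 5 µM in the primary screen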;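 note: 0 = wells with 2.5 mM tranylcypromine and 1 = vehicle-only wells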
CYP2C9 activ – activators of human CYP2C9; 1.4% of 96,000 active; recombinant CYP2C9, luciferin-H conversion, luminescence; hits give high values; factor 1 = untreated enzyme, 0 = blocked; activation factor at 5 µM; P11712;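 active = activation factor of 2 or more for CYP2C9 at a 5 µM dose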;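 note: 0 = sulfaphenazole-blocked wells and 1 = vehicle-only wells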
CYP2C9 inh – human CYP2C9 inhibition | P11712 | CYP2C9 Supersomes, luciferin-H conversion, luminescence | inhibition, % at 5 µM | 20% of 96,000 active | AID 777;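 active = blocking of liver enzyme CYP2C9 beyond about 50% at 5 µM, limit read from the data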
The depositor's hits bear a star; nt = no result shown. Shown are actives, neighbours in structure and some others; about 22% of the full set was active somewhere.

SMILES | CYP2C19 inh | Measles CPE | CYP2C19 act | CYP2C9 activ | CYP2C9 inh
CC(C)Cc1nc2oc3c(=O)[nH]cnc3c2c2c1CCCC2 | nt | 2 | nt | nt | nt
CCCc1nc(SCC(=O)N2CCCc3ccccc32)c2c(=O)n(C)c(=O)n(C)c2n1 | 17 | 5 | 0.8 | 0.1 | 94*
COc1ccc(CC(=O)NC2CCN(CC(=O)Nc3ccc4c(c3)OCCO4)CC2)cc1OC | 5 | 2 | 0.9 | 1 | -1
O=C(Nc1ccccn1)C12CC3CC(CC(C3)C1)C2 | 26 | 6 | 0.7 | 0.1 | 92*
Cc1ccc(C2NC(=S)NC3=C2C(=O)CC(C)(C)C3)cc1 (configuration not stated) | nt | 7 | nt | nt | nt
Cn1c(SCc2cc(=O)n3cc(Br)ccc3n2)nnc1C1COc2ccccc2O1 (configuration not stated) | 30 | 7 | 0.7 | 0.5 | 54*
Cc1ccc(Cn2c(Cc3ccccc3)nc3ccccc32)cc1 | 41 | 6 | 0.6 | 0.6 | 44
N#Cc1cccc(NC(=O)N2CCC(c3nc4c(nnn4Cc4cccc(Cl)c4)c(=O)[nH]3)CC2)c1 | -18 | 7 | 1.2 | 1.2 | -18
Cc1ccc(C(C(=O)NCC2CCCO2)N(Cc2ccccc2)C(=O)c2ccc(-c3ccccc3)[nH]2)o1 (configuration not stated) | nt | 4 | nt | nt | nt
O=C(Oc1ccc2c(=O)c(Cl)coc2c1)c1ccncc1 | 75* | 9 | 0.3 | 0.2 | 77*
CS(=O)(=O)N1CCN(C(=O)c2cc(-c3ccccc3)nc3ccccc23)CC1 | 45 | 5 | 0.6 | 0.7 | 30
Cn1nc(CC(=O)Nc2ccc3c(c2)CCC3)c2ccccc2c1=O | 7 | 24 | 0.9 | 1 | 2
CCOC(=O)C1=C(C)N(CCO)C(=O)NC1c1ccccc1 (configuration not stated) | 40 | 10 | 0.6 | 0.7 | 27
CCCc1cc2c(cc1NC(=O)c1ccccc1Cl)OCO2 | 94* | 4 | 0.1 | 0.5 | 49
CC(=O)c1cccc(Nc2nc(=O)c3cccnc3s2)c1 | 74* | 7 | 0.3 | 0.2 | 78*
COc1ccccc1NC(=O)CC1C(=O)NCCN1C(=O)Nc1ccccc1 (configuration not stated) | 6 | 14 | 0.9 | 0.9 | 11
COc1ccc(C(C)(C)C)cc1NC(=O)COC(=O)c1cnc(C)cn1 | 12 | 8 | 0.9 | 0.7 | 27
CC(C)(C)C1CCc2c(C(=O)N/N=C/c3cccs3)csc2C1 (configuration not stated) | 35 | 22 | 0.7 | 0.4 | 63*
O=C(CN(CCc1ccccc1)C(=O)CNS(=O)(=O)c1ccc(F)cc1)NCc1ccco1 | 73* | 24 | 0.3 | 0.5 | 46
O=C1CC(N2CCN(c3cccc(C(F)(F)F)c3)CC2)C(=O)N1c1ccccc1 (configuration not stated) | -8 | 22 | 1.1 | 0.8 | 18
CC(=O)c1cn(CC(=O)NCc2ccc3c(c2)OCO3)c2ccccc12 | nt | 2 | nt | nt | nt
COc1ccc(S(=O)(=O)Nc2ccc(N(C)C(C)=O)cc2)cc1 | 93* | 4 | 0.1 | 0.2 | 83*
Cc1cc(C)nc(SCC(=O)c2cc3ccccc3oc2=O)n1 | 58* | 6 | 0.4 | 0.7 | 27
CCN(CC(=O)NCc1ccc(F)cc1)C(=O)COc1ccc(C)c(C)c1 | nt | 14 | nt | nt | nt
O=C1C(C=NC2CC2)=C(O)c2ccccc21 | 2 | 6 | 1 | 0.9 | 6
SMILES | CYP2C19 inh | Measles CPE | CYP2C19 act | CYP2C9 activ | CYP2C9 inh
COc1cc(-c2nc(S(=O)(=O)c3ccccc3)c(N3CCOCC3)o2)cc(OC)c1OC | 55* | 8 | 0.5 | 0.1 | 89*
CN(Cc1ccccc1)c1nc(CN2CCOCC2)nc2scc(-c3ccccc3)c12 | nt | 6 | nt | nt | nt
COc1ccc(/C(N)=N/OC(=O)c2cccc([N+](=O)[O-])c2)cc1 | -9 | 15 | 1.1 | 1.1 | -6
CCCCNC(=S)N=Nc1c(O)n(Cc2ccccc2)c2ccccc12 | nt | 15 | nt | nt | nt
COc1ccc(OCc2nn3c(-c4ccccn4)nnc3s2)cc1 | 36 | 22 | 0.6 | 0.6 | 37
CCOC(=O)N1CCC(N2C(=O)c3ccccc3C2Nc2ccc(Cl)cn2)CC1 (configuration not stated) | 58* | 15 | 0.4 | 0.4 | 58*
CCC(OC(=O)C(NC(=O)c1ccccc1)c1ccccc1)C(=O)Nc1cc(C)on1 (configuration not stated) | 28 | 47* | 0.7 | 0.7 | 32
COc1ccc(-n2cnc3cc(NS(=O)(=O)c4ccccc4)ccc32)cc1 | nt | 5 | nt | nt | nt
O=C(O)c1nn(-c2ccc(Cl)cc2)ccc1=O | -7 | 15 | 1.1 | 1.1 | -9
O=C(OCC(F)(F)F)c1cccc(COc2ccc3ccccc3c2)c1 | 52* | 10 | 0.5 | 0.4 | 56*
CCOC(=O)C1CCN(S(=O)(=O)c2ccc(OCC(=O)OC)cc2)CC1 | 29 | 33 | 0.7 | 0.8 | 19
O=C(c1cccc(F)c1)N1CCN(c2cc(N3CCCCC3)c(F)cc2[N+](=O)[O-])CC1 | 91* | 31 | 0.1 | 0.1 | 89*
Cc1ccc(NC(=O)CCc2c(C)nc3ncnn3c2C)cc1 | -9 | 33 | 1.1 | 1.2 | -16
COc1ccc(NC(=O)CSc2nnc(C3CC3)n2N)cc1 | 6 | 13 | 0.9 | 0.9 | 8
COc1cc2c(cc1OC)CN(C(=O)C1(c3ccccc3)CC1)CC2 | 37 | 4 | 0.6 | 0.5 | 54*
COc1ccccc1N(C)S(=O)(=O)c1ccc(C(=O)NCC(C)C)cc1 | 52* | 11 | 0.5 | 0.2 | 83*
Clc1ccc(Cl)c(-c2ccc(/C=N/c3ncn[nH]3)o2)c1 | 4 | 2 | 1 | 2.9* | -187
Cc1sc(-c2ccncc2)nc1OC(=O)c1cc(Cl)cc(Cl)c1 | 53* | 12 | 0.5 | 0.3 | 68*
CC1(C(=O)NC2CCCCCCC2)CCC(=O)N1Cc1cccs1 (configuration not stated) | 71* | 28 | 0.3 | 1.3 | -28
COC(=O)c1ccccc1NC(=S)NC(=O)c1ccccc1 | 56* | 10 | 0.4 | 0.8 | 25
COc1ccc(OCC(=O)Nc2cccc(-c3nc4ccccc4[nH]3)c2)cc1 | 65* | 8 | 0.4 | 0.1 | 94*
CCc1nccn1S(=O)(=O)c1ccc(C)c(C)c1 | 8 | 17 | 0.9 | 1.2 | -16
CC(=O)Nc1ccc(S(=O)(=O)N(Cc2ccco2)CC2CCCO2)cc1 (configuration not stated) | 73* | 21 | 0.3 | 0.6 | 42
COc1cc(CN2CCN(S(=O)(=O)c3ccc(F)cc3)CC2)cc(OC)c1OC | 84* | 1 | 0.2 | 0.5 | 47
CC(C)OC(=O)NCCOC(=O)Nc1ccc(Cl)c(Cl)c1 | nt | 12 | nt | nt | nt
CCCOC(=O)c1ccc(NC(=O)c2cc(OC)c(OC)c(OC)c2Br)cc1 | 74* | 2 | 0.3 | 0.3 | 65*
O=C(O)CCC(=O)Nc1ccc(S(=O)(=O)Nc2nccs2)cc1 | nt | 12 | nt | nt | nt
